Measurements reported in PubChem BioAssay.
Activity calls are given as the source filed them. Unless noted, the rule behind the calls is not given here.

What was measured:
[1] = system: XIP peptide (Xip251-270) binding; assay: XIP fragment 251-270 binding compounds – biochemical, small-molecule microarray, fluorescence 635/667 nm, 0.1 µg/mL protein, primary screen (AID 1182); conditions: fluorescent protein binding, 635 nm, higher = more signal, called active from +8 up or from −8 down
XIP peptide (Xip251-270) = assay: compounds binding XIP fragment 251-270 – biochemical, small-molecule microarray, fluorescence 635/667 nm, 0.5 µg/mL protein, primary screen (AID 1183); conditions: fluorescence 635 nm, higher = more signal
[2] = blood-stage malaria parasite viability loss – strain 3D7, DAPI fluorescence, 100 nL, primary screen (AID 1184);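 note: parasites grown inside human red blood cells in medium with human serum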; conditions: P. falciparum 3D7 growth, 3 d, higher = more signal
[3] = molecular target: Homeobox protein Hox-A13 (Mus musculus) (UniProt Q62424); assay: disruptors of Hoxa13 oligonucleotide interaction – biochemical, fluorescence polarization, labeled oligonucleotide, primary screen (AID 1185); conditions: Hoxa13:DNA binding, 15 min, higher = more signal, called active from +8 up or from −8 down
[4] = blockers of DNA damage checkpoint Chk1 activation – imaging, HeLa, hydroxyurea, phospho-Chk1 antibody, percent positive cells, primary screen (AID 1186); conditions: hydroxyurea-induced phospho-Chk1 immunofluorescence imaging, higher = more signal
[5] = blockers of DNA damage checkpoint Chk1 activation – imaging, HeLa, hydroxyurea, phospho-Chk1 nuclear intensity, primary screen (AID 1187); conditions: hydroxyurea-induced phospho-Chk1 immunofluorescence imaging, higher = more signal

Sequence of Homeobox protein Hox-A13 (Mus musculus) (Q62424 whole entry, looked up): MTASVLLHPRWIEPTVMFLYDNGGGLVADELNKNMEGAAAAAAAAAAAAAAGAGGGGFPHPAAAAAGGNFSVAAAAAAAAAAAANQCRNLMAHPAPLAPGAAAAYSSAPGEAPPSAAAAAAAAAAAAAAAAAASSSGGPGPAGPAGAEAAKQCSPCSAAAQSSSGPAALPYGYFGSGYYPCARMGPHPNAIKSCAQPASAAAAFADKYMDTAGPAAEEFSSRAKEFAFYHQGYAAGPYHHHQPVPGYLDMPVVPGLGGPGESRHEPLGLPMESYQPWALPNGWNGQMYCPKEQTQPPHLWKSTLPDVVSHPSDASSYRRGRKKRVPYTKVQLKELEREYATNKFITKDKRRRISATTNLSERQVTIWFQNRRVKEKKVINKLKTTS

Row | SMILES | composite z-score [1] | composite z-score (XIP peptide (Xip251-270)) | z-score [2] | z-score [3] | z-score [4] | z-score [5]
1 | C=CCOC(=O)[C@H]1[C@@H]2C(=O)O[C@@H](c3ccccc3)[C@@H](c3ccccc3)N2[C@@H](c2ccc(OCCOC(=O)[C@@H]3C[C@@H]4C(=O)N5CCC[C@H]5C(=O)N4[C@@H]3c3cccc(OCCO)c3)cc2)[C@]12C(=O)Nc1ccc(I)cc12 | 0.108 (inactive) | 0.792 | -1.66 | 2.03 (inactive) | 0.351 (inactive) | 0.557 (inactive)
2 | O=C(NCCN1CCOCC1)[C@@H]1c2ccccc2C(=O)N(Cc2cc(C(F)(F)F)cc(C(F)(F)F)c2)[C@H]1c1ccc(CO)cc1 | 0.532 (inactive) | 0.304 | -1.27 | -4 (inactive) | -0.24 (inactive) | -0.268 (inactive)
3 | [N-]=[N+]=Nc1ccccc1C[C@@]1(C(=O)N2CCCCC2)N=C(c2ccc(OCCCO)cc2)O[C@@H]1c1ccccc1 | -0.0034 (inactive) | 0.727 | -2.19 | -5.04 (inactive) | -0.878 (inactive) | -0.654 (inactive)
4 | O=C1OCCC=C[C@H]2OC34C=CCN(c5ccc(Cl)cc5)C(=O)[C@H]3N(CCCO)C(=O)[C@@H]4C12 (stereo not given in full) | -0.869 (inactive) | -0.481 | -1.83 | -3.2 (inactive) | -0.511 (inactive) | -0.536 (inactive)
5 | COC(=O)[C@@]1(Cc2ccc(OC)cc2)[C@H]2c3cc(C(=O)N4CCCC4)n(Cc4nc5ccccc5[nH]4)c3C[C@H]2CN1C(=O)c1ccccc1 | 1.01 (inactive) | 0.636 | -1.22 | -2.23 (inactive) | 0.732 (inactive) | 0.409 (inactive)
6 | COc1ccc(C(=O)Nc2ccc(CN3C(=O)[C@]4(O[C@H](CC(=O)N5CCC[C@H]5CO)[C@@H]([Si](C)(C)c5ccc(OC)cc5)[C@@H]4C)c4ccccc43)cc2)cc1 | 0.731 (inactive) | 0.76 | 0.0279 | -2.62 (inactive) | 0.303 (inactive) | 0.493 (inactive)
7 | CCCC1(C(=O)OC)C=C2C(=C(c3ccccc3)C(=O)C2C)CN1 (stereo not given) | 0.774 (inactive) | 0.871 | -0.105 | -8.64 (active) | -0.323 (inactive) | -0.277 (inactive)
8 | C=C(CCCC)C(=O)CC[C@@H](OC(C)=O)c1ccc(CO)o1 | 0.247 (inactive) | 0.337 | -0.201 | -3.66 (inactive) | 0.593 (inactive) | 0.245 (inactive)
9 | CC(C)CN1C(=O)[C@@]2(c3ccc([N+](=O)[O-])cc3)CC(=O)N(C3CCCCC3)[C@@H]2c2ccc(CO)cc21 | -0.0685 (inactive) | -0.57 | -0.643 | -0.113 (inactive) | 0.0566 (inactive) | 0.558 (inactive)
10 | CC1CC/C=C\[C@H]2OC34C=CCN(c5ccc6ccccc6c5)C(=O)[C@H]3N(CCO)C(=O)[C@@H]4C2C(=O)O1 (stereo not given in full) | 0.866 (inactive) | 0.492 | -0.607 | -5.51 (inactive) | -0.209 (inactive) | -0.434 (inactive)
11 | COc1ccc(C(O)C2C=CC3C(=O)N(C)C(=O)C3N2NC(=O)OC(C)(C)C)c2ccccc12 (stereo not given) | 0.661 (inactive) | 0.744 | -0.526 | -4.22 (inactive) | 0.667 (inactive) | 0.704 (inactive)
12 | [N-]=[N+]=NCc1ccccc1[C@@H]1OC(c2ccc(OCCCO)cc2)=N[C@]1(CCS(=O)(=O)c1ccccc1)C(N)=O | 0.57 (inactive) | 0.869 | -0.397 | -3.55 (inactive) | -0.0248 (inactive) | 0.227 (inactive)
13 | COc1ccc([C@H]2C[C@H]3C(Br)=C[C@@]2(CO)C(=O)[C@]32CO2)cc1 | -0.358 (inactive) | -0.311 | 0.951 | -1.05 (inactive) | -0.0281 (inactive) | 0.202 (inactive)
14 | COCCCNC(=O)[C@@]1(Cc2ccccc2CN=[N+]=[N-])N=C(c2ccc(OCCCO)cc2)O[C@H]1c1ccccc1CN=[N+]=[N-] | 1.01 (inactive) | 0.443 | -2.23 | -4.09 (inactive) | -0.485 (inactive) | -0.763 (inactive)
15 | COC(=O)c1c2oc(c1C(=O)OC)C(=O)N[C@@H](C(C)C)Cn1cc(nn1)C1(CCCCC1)NC(=O)N[C@H](CO)CC2 | 0.0023 (inactive) | 0.0911 | 0.0538 | -0.587 (inactive) | 0.193 (inactive) | 0.284 (inactive)
16 | NCCCCCNC(=O)[C@H]1C[C@H]2C(=O)N[C@@H](Cc3ccccc3)C(=O)N2[C@H]1c1cccc(OCCO)c1 | 1.51 (inactive) | 0.683 | -0.329 | -3.23 (inactive) | 0.0742 (inactive) | 0.304 (inactive)
17 | C#CCN1[C@@H](Cc2ccc(O)cc2)C(=O)O[C@H](Cc2ccccc2)[C@@H]1/C=C/C1CC1 | -0.111 (inactive) | 0.0549 | 0.32 | -5.26 (inactive) | -0.473 (inactive) | -0.542 (inactive)
18 | COC(=O)[C@]1(Cc2ccccc2)N=C(c2ccc(OCCCO)cc2)O[C@@H]1c1ccccc1N=[N+]=[N-] | 0.062 (inactive) | 0.685 | -2.27 | -2.66 (inactive) | -0.566 (inactive) | -0.724 (inactive)

Row | SMILES | composite z-score [1] | composite z-score (XIP peptide (Xip251-270)) | z-score [2] | z-score [3] | z-score [4] | z-score [5]
19 | CC(c1ccccc1)C(O)C1C=CC2C(=O)N(C)C(=O)C2N1NC(=O)OC(C)(C)C (stereo not given) | 2.04 (inactive) | 0.63 | 1.05 | -2.6 (inactive) | -0.129 (inactive) | -0.0976 (inactive)
20 | CCCCN1CC=CC23O[C@@H]4C=CCCOC(=O)C4[C@H]2C(=O)N(CCCCCO)[C@@H]3C1=O (stereo not given in full) | -0.17 (inactive) | 0.779 | 0.474 | -4.72 (inactive) | -2.17 (inactive) | -1.9 (inactive)
21 | CC(C)(C)OC(=O)CC[C@]1(C(N)=O)N=C(c2ccc(OCCCO)cc2)O[C@H]1c1ccccc1 | 1.25 (inactive) | -0.612 | 0.404 | -2.87 (inactive) | 0.444 (inactive) | -0.0163 (inactive)
22 | COCC(=C=CC[C@H](O)c1cccc(OCCO)c1)CCO | 1.15 (inactive) | 0.433 | 0.547 | -2.29 (inactive) | -0.0132 (inactive) | -0.479 (inactive)
23 | CCCCN1CC=CC23O[C@@H]4/C=C\CCCOC(=O)C4[C@H]2C(=O)N(CCCCCO)[C@@H]3C1=O (stereo not given in full) | -0.359 (inactive) | 0.41 | 1.34 | -4.13 (inactive) | 1.19 (inactive) | 0.831 (inactive)
24 | O=C(CS)NCCCCCNC(=O)[C@H]1C[C@H]2C(=O)NCC(=O)N2[C@H]1c1ccc(O)cc1 | -0.344 (inactive) | 0.149 | 0.201 | -1.2 (inactive) | -0.831 (inactive) | -0.795 (inactive)
25 | COc1ccc([Si](C)(C)[C@@H]2[C@@H](CC(=O)N3CCC[C@H]3CO)O[C@]3(C(=O)N(Cc4cccc(I)c4)c4ccccc43)[C@H]2C)cc1 | 0.302 (inactive) | 0.572 | -2.28 | -3.72 (inactive) | -0.198 (inactive) | -0.353 (inactive)
26 | O=C(O)[C@H](Cc1ccccc1)n1cc(-c2ccccc2)nn1 | -0.152 (inactive) | 0.297 | 0.0447 | -1.17 (inactive) | 0.425 (inactive) | -0.0072 (inactive)
27 | N#Cc1ccc(C(O)C2C=CC3C(=O)N(c4ccccc4)C(=O)C3N2Nc2ccccc2F)cc1 (stereo not given) | 0.339 (inactive) | 0.749 | -0.85 | -3.57 (inactive) | -0.395 (inactive) | -0.0743 (inactive)
28 | COCCOC(=O)N1C(=O)[C@@]2(c3ccccc31)[C@H](c1ccc(OCCO)cc1)N1[C@H](c3ccccc3)[C@H](c3ccccc3)OC(=O)[C@H]1[C@@H]2C(=O)N1CCc2cc(OC)c(OC)cc2C1 | 0.933 (inactive) | 0.919 | -2.15 | 2.01 (inactive) | 0.147 (inactive) | 0.0081 (inactive)
29 | COC(=O)[C@@]1(Cc2ccccc2)[C@H]2c3cc(C(=O)N(C)C)n(Cc4ccc(OC)c(OC)c4)c3C[C@H]2CN1C(=O)c1ccccc1 | 0.713 (inactive) | 0.664 | -1.44 | -4.39 (inactive) | 0.639 (inactive) | 0.614 (inactive)
30 | O=C1[C@@]23C=C(Br)[C@H](C[C@@H]2COC3)[C@]12CO2 | -0.0125 (inactive) | -1.48 | 1.81 | -7.3 (inactive) | 0.825 (inactive) | 0.343 (inactive)
31 | CC(C)[C@@H](C(=O)O)n1cc(C2(O)CCCCC2)nn1 | 0.142 (inactive) | 0.297 | 0.564 | -0.619 (inactive) | -0.3 (inactive) | -0.12 (inactive)
32 | CN1C(=O)C2C=CC(C(O)c3c(F)cccc3Cl)N(NC(=O)OC(C)(C)C)C2C1=O (stereo not given) | 1.69 (inactive) | 0.836 | 0.436 | -1.51 (inactive) | 0.0188 (inactive) | 0.0545 (inactive)
33 | CO[C@H]1O[C@H](CO)[C@@H](OC(=O)Nc2cccc(F)c2)[C@H](OC(=O)Nc2ccccc2)[C@H]1OC(=O)Nc1ccccc1 | 0.879 (inactive) | 0.882 | -2.38 | -5.97 (inactive) | -0.357 (inactive) | 0.161 (inactive)
34 | NC(=O)NCC#Cc1ccc2c(c1)[C@]1(C(=O)N2)[C@H](C(=O)O)[C@H]2C(=O)O[C@H](c3ccccc3)[C@H](c3ccccc3)N2[C@@H]1c1ccc(O)cc1 | 0.88 (inactive) | 0.275 | 0.137 | -5.06 (inactive) | 0.0315 (inactive) | 0.118 (inactive)
35 | COC(=O)[C@@]1(Cc2ccc(OC)cc2)[C@H]2c3cc(C(=O)N(C)C)n(Cc4ccc(C(F)(F)F)nc4)c3C[C@H]2CN1C(=O)c1ccccc1 | 0.233 (inactive) | 0.497 | 0.526 | -3.56 (inactive) | 0.832 (inactive) | 0.858 (inactive)
